Assay outcomes: PubChem BioAssay, Broad Institute
An excerpt weighted towards active compounds, which were near 1.8% of everything screened.
F508del corr: CFTR F508del correction in bronchial cells. AID 720511. 0.36% of 350,000 active. CFBE cells, YFP halide quenching; stimulated with forskolin plus potentiator P3; % fluorescence drop versus neutral controls. activity (quench increase), % at 7.58 µM;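 active means mean added fluorescence quench of at least 8% versus neutral control, with both replicates also reaching 8%; inconclusive means only one of the mean or replicate conditions met; inactive means mean below 8% and not both replicates reaching 8%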;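 further: cells transiently co-express mutant CFTR-F508del with the halide-sensitive YFP; corrector assay measuring rescue of mutant channel to the surface after 24 h compound exposure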
EWS-Fli block: EWS/Fli transcriptional activity inhibition; inhibition, % at 12.6 µM; 0.67% of 350,000 active; A673 NR0B1-luciferase reporter, viability-normalised; AID 651661;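 active means mean inhibition of at least 50% after viability correction, with every replicate also passing that limit; inconclusive means mean reaches 50% but only one of two replicates passes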;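 further: firefly luciferase signal divided by Alamar Blue viability fluorescence both relative to DMSO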
RAD52 inh: RAD52 (human) annealing inhibition. P43351. recombinant RAD52 DNA annealing, FRET fluorescence. AID 651710. 0.46% of 360,000 active. inhibition, % at 18.7 µM;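 active means every replicate showing at least 50% inhibition; inconclusive means mean inhibition at least 50% but not in every replicate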
Target sequence (P43351 whole entry, looked up): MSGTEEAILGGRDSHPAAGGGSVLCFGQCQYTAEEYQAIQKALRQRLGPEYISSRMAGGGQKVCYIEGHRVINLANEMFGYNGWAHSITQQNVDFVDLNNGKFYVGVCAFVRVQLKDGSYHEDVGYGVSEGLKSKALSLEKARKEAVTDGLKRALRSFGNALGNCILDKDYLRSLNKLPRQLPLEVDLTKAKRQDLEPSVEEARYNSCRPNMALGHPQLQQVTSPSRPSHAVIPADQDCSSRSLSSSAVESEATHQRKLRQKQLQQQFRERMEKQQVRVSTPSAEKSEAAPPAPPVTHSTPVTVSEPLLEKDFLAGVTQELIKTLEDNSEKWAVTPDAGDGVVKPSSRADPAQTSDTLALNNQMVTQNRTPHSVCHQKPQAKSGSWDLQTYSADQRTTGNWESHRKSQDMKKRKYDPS
RAD54 inh: inhibitors of human RAD54 branch migration. Q92698. RAD54 Holliday junction branch migration, FAM/BHQ fluorescence. inhibition, % at 10.4 µM. 0.14% of 360,000 active. AID 602329;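 active means mean normalized replicate activity at least 40 and at least half of replicates scoring 40 or more; inconclusive means only one of the two criteria met; inactive means mean below 40 and under half of replicates reaching 40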;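 further: 0% = median of neutral control wells and 100% = median of positive control wells; inhibitors cause a drop in the FAM fluorescence signal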
INS-1E GSIS act: GLuc luminescence reporter in INS-1E cells, primary screen for activators of glucose-dependent secretion of insulin; INS-1E GLuc reporter insulin secretion, 2-3 h; activation, % at 16.6 µM; 0.61% of 370,000 active; AID 743287;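 active means lowest replicate activation of at least 40%, so every replicate reaches that level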;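 further: 0% = median of neutral control wells and 100% = median of IBMX positive control wells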
LGR2 antag: Drosophila LGR2 receptor signaling inhibition. 0.35% of 380,000 active. AID 720647. HEK293 LGR2, CRE-luciferase, bursicon-stimulated, 4 h. inhibition, % at 9.99 µM;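 active means drop in luminescence signal, shown as inhibition above about 50% in the replicate tests, limit read from the data, passing the limit was not always enough; inconclusive means probably only some replicates passing the limit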;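 further: agonist challenge used bursicon conditioned medium at about half maximal strength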
Numbers without * were called inactive; ? = inconclusive; . = no result given; ! = not active in a repeat.

SMILES	F508del corr	EWS-Fli block	RAD52 inh	RAD54 inh	INS-1E GSIS act	LGR2 antag
Cc1ccc(NC(=O)c2ccc(OCC3CCCO3)cc2)nc1 (stereo not drawn)	1	-5	-9	12	32	-27
CC(=O)OCC1OC(OCc2cn(C[C@H]3CC[C@@H]([C@@H]4CC[C@H](Cn5cc(COC6OC(COC(C)=O)C(OC(C)=O)C(OC(C)=O)C6OC(C)=O)nn5)O4)O3)nn2)C(OC(C)=O)C(OC(C)=O)C1OC(C)=O (stereo partly drawn)	-5	-10	-7	-4	.	4
COCCNc1nc(NC(C)C)nc2ccsc12	3	-1	-15	-7	82*	-1
CCOC(=O)[C@]12CCCC=C1N(Cc1ccccc1)C(=O)[C@H](CC(=O)NCc1ccc(OC)c(OC)c1)C2	-2	-5	-2	.	-10	0
CCN1CCN(Cc2ccc(NC(=O)c3ccc(C)c(NC(=O)c4nccn4C)c3)cc2C(F)(F)F)CC1	-2	5	6	3	0	1
CN1C2CCC1/C(=C\c1ccc(F)cc1)C(=O)/C2=C/c1ccc(F)cc1	.	.	.	.	-10	10
CN1/C(=C/c2cccc[n+]2C)Sc2ccccc21	1	31	42	62*	-58	9
Cc1ccc(NC(=O)c2ccc(-n3cccn3)c([N+](=O)[O-])c2)cc1	.	.	.	2	.	.
NS(=O)(=O)c1cc(C2(O)NC(=O)c3ccccc32)ccc1Cl (stereo not drawn)	11*	-4	-3	1	-8	-2
COc1ccc(/C=C2\C(=O)OCc3cc(OC)c(OC)cc32)cc1OC	.	.	.	4	103*	-12
OC(COc1ccc(Cl)cc1Cl)Cn1ccnc1 (stereo not drawn)	4	-2	-19	-4	3	9
COc1ccc(N(C)C(=O)Nc2ccc3nsnc3c2)cc1	-1	-17	-28	-7	-5	-24
CCCCn1c(O)c(/C=C2\C=NN=C2c2ccccc2)sc1=S	.	.	.	-2	119*	-23
CO[C@H]1CN(C)C(=O)c2cc(NC(=O)C3CCCC3)ccc2OC[C@@H](C)N(CCC(F)(F)F)C[C@@H]1C	-1	4	24	-11	-14	-4
O=C(NC1CCCCC1)c1n[nH]c2c1CCCCC2	-2	79*	-6	2	-15	91*
O=C(NOCc1ccccc1)c1ccc(Cl)cc1	-1	-76	-9	5	.	44
COc1ccc(C(=O)NCC(=O)OCC(=O)Nc2ccc(C)c(S(=O)(=O)N(C)C)c2)cc1OC	-2	21	-3	0	68*	13
C[C@@H]1CN([C@H](C)CO)C(=O)CCCn2cc(nn2)CO[C@H]1CN(C)C(=O)NC1CCCCC1	-2	-9	-1	-2	11	2
CCOc1ccc(NC(=O)c2ccccn2)cc1	-1	78*	-21	.	16	95*
C[C@@H]1CN([C@@H](C)CO)C(=O)c2cc(Br)cnc2O[C@H]1CN(C)C(=O)c1ccccc1	0	-7	-2	1	5	-7
CCOc1ccc(OCC)c(NC(=O)C2CCCN2S(=O)(=O)c2cccc3cccnc23)c1 (stereo not drawn)	-1	4	-12	-5	-22	-9
COCCCN=C1NN=C(c2cc(C)n(Cc3ccco3)c2C)CS1	18*	54*	20	.	2	-30
Cc1cnc(C(=O)OCC(=O)N=c2sccn2Cc2ccccc2Cl)cn1	-1	.	-43	-7	7	-5
COc1ccc(CCn2c(C3CCCCC3)nc3c(c(=O)c4ccccc4n3C)c2=O)cc1	3	56*	-12	-2	-1	27
CCCCN1C(=O)CC(C(=O)OCC)=C1C	11*	5	-6	4	2	8
SMILES	F508del corr	EWS-Fli block	RAD52 inh	RAD54 inh	INS-1E GSIS act	LGR2 antag
O=C(C[C@@H]1C[C@H]2c3cc(NC(=O)CC4CC4)ccc3O[C@H]2[C@@H](CO)O1)NCc1ccc(-c2ccccc2)cc1	-3	10	3	-5	-3	-8
C[C@H]1CN([C@@H](C)CO)S(=O)(=O)c2ccc(-c3ccc(C#N)cc3)cc2O[C@@H]1CN(C)Cc1ccccn1	12*	67*	9	-6	-7	-8
O=C(Nc1ccc2c(c1)OCCO2)c1ccc(Cl)c([N+](=O)[O-])c1	.	.	.	.	14	-47
COc1ccc(-c2cc3nc(C)c(CCC(=O)NCc4ccco4)c(C)n3n2)c(OC)c1	.	.	.	-4	.	.
CC(C)C[C@H](NC(=O)c1nc[nH]c1C(=O)NC1CCN(C(=O)OC(C)(C)C)CC1)C(=O)OCc1ccccc1	0	21	-18	-2	1	1
O=C(O)c1ccc(-c2nc(-c3ccccc3)c(-c3cccs3)[nH]2)cc1	0	1	-13	.	53*	-5
CCOc1cc(OCC)nc(S(C)(=O)=O)n1	.	.	.	.	49*	7
Cc1ccc2nc(-c3cccc(N)c3)oc2c1	1	59*	4	.	3	15
COc1ccc(NC(=O)N2CCCCN3[C@@H](CO)[C@@H](c4ccc(C#Cc5ccccc5)cc4)[C@@H]3C2)cc1	-3	1	97*	5	.	.
O=C1CCCN1CN(C(=O)c1ccc2c(c1)OCO2)c1cccc(Cl)c1	.	.	2	-11	18	13
O=C(O)CCSc1ncnc2sc(-c3ccccc3)cc12	-4	69*	-31	-6	3	12
CO[C@@H]1CN(C)C(=O)c2cc(NC(=O)c3ccc(Oc4ccccc4)cc3)ccc2OC[C@H](C)NC[C@H]1C	-5	69*	44	11	22	-1
O=C(Nc1cccc(Cl)c1)N1[C@@H]2CNC[C@H]1C2c1ccc(/C=C/c2ccccc2)cc1 (stereo partly drawn)	-1	.	60*!	.	-2	2
C[C@H](CO)N1C[C@H](C)[C@H](CN(C)C(=O)Nc2ccc(F)cc2)OCCCC[C@H](C)Oc2ccc(NC(=O)C3CCCCC3)cc2C1=O	2	4	2	-5	-5	83*
Nc1ccc(C#Cc2ccc3c(=O)c4ccccc4oc3c2)cc1	2	-33	-85	-3	.	.
OC[C@@H]1[C@@H](c2ccc(-c3cccc(F)c3)cc2)[C@H]2CN(CCC(F)(F)F)CCCCN12	-2	5	37	7	-14	0
